Values joined by “and” are separate entries in the source; they are usually repeats but may differ in a detail not shown here. Equal values may be shown once. Among all 320,000 compounds or so, about 740 (0.23%) were called active. Inconclusive results (about 2%) are left out. The call rests on the fitted dose curve; in most records, active means well fitted activation curve with a large enough effect; inconclusive means small, poorly fitted or top-dose-only effect; inactive means no such curve, though single readings can be large or run the other way. Many of the other results were omitted from the sample, so actives are more common in it than they were. Some compounds were tested as several samples or in several runs, with calls that do not always agree.
assay: qHTS Assay for Small Molecule Inhibitors of Mitochondrial Division or Activators of Mitochondrial Fusion; further: nearly all actives have a fitted effect of over 45% in size;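 on growth rescue (activation): temperature-sensitive fusion mutants such as fzo1-1 at 37 °C on non-fermentable ethanol glycerol medium; % of control where 0% means no effect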; conditions: S. cerevisiae fusion-defective mutant growth rescue, CellTiterGlo 48 h; series mostly up to 46.1 µM; growth rescue (activation): at the top concentration
Method in brief: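 Read-out: ATP-based luminescence (CellTiterGlo, 10 min ambient) reporting growth of fusion-defective ts yeast after 48 hours at 37C on glycerol/ethanol YPEG medium in the presence of compound.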
Potency means the concentration at half of the fitted maximal effect.

Structure (SMILES)	growth rescue (activation)	Potency
Cn1cc(CCC(=O)NCc2ccc3c(c2)OCO3)c2ccccc21	4.45% (inactive)	
CCC(C)(C)n1nnnc1CN1CCN(c2nc3ccc(C)cc3cc2C#N)CC1	-0.559% (inactive)	
O=C(CNc1cccc(S(=O)(=O)N2CCCCC2)c1)Nc1ccccc1F	1.75% (inactive)	
CCCC(O)(CCC)C(=O)NN(C(=O)CCl)c1cccc(C)c1	2.11% (inactive)	
Cc1ccc(NC(=O)Cn2nnc3sc4c(c3c2=O)CCC(C)C4)cc1 (stereo not drawn)	-0.959% (inactive)	
Oc1ccc(Cn2cc[nH]c2=S)cc1	-1.97% (inactive)	
CC(=O)Nc1cccc(Nc2nc(-c3cccs3)nc3ccccc23)c1	27.5% (inactive)	
CCCCN(C)CCCNC(=O)c1cc(-c2cccs2)nc2ccccc12	-16.6% (inactive)	
CSCCC(NC(=O)c1ccco1)C(=O)Nc1cc(C)ccn1 (stereo not drawn)	7.61% (inactive)	
OCC[C@H]1C[C@H](O)[C@@H](O)[C@]2(CCc3ccccc3O2)O1	-1% (inactive)	
O=C(Nc1nnc(-c2ccccc2)o1)c1cc(-c2cccs2)nc2ccccc12		12.6 µM (active)
O=C1Nc2ccccc2/C1=C/c1ccnc2ccccc12	6.69% (inactive)	
CCCCN(C(=O)C(CCSC)N1C(=O)c2ccccc2C1=O)c1c(N)n(CCC)c(=O)[nH]c1=O (stereo not drawn)	0.275% (inactive)	
C[C@H](NC(=O)c1ccccc1)C(=O)OCC(=O)c1c[nH]c2ccccc12	-0.566% (inactive)	
CC(CN1CCOCC1)OC(=O)c1ccc(Cl)cc1Cl (stereo not drawn)	-1.69% (inactive)	
O=C(O)CCN(Cc1ccccc1)S(=O)(=O)c1c(Cl)cccc1Cl	22.5% (inactive)	
CSCCC(NC(=O)c1ccccc1)C(=O)N1CCCCCCC1 (stereo not drawn)	2.81% (inactive)	
Cc1nc(COc2cc3oc(=O)cc(C)c3cc2Cl)cs1	3.56% (inactive)	
CCOC(=O)[C@@H]1[C@H]2COc3ccc(Br)cc3[C@H]2N2C(=O)N(c3ccc(Cl)cc3)C(=O)[C@@]12C	9.23% (inactive)	
CCc1ccc[n+](-c2nc([O-])sc2C=O)c1	-6.48% (inactive)	
COc1ccc(OC)c(C(=O)NC(CC(N)=O)c2ccc(N3CCC(N4CCCCC4)CC3)c([N+](=O)[O-])c2)c1 (stereo not drawn)	-2.61% (inactive)	
COc1ccc(-c2c(-c3cc(OC)cc(OC)c3)n(C)c3ccc(-c4ccn[nH]4)cc23)cc1		10 µM (active)
COc1cc(C2CC(=O)c3cnc(NC(C)=O)nc3C2)cc(OC)c1OC (stereo not drawn)	0.0051% (inactive)	
Cc1ccc(NC(=O)c2cc([N+](=O)[O-])ccc2Cl)c(O)c1	-3.88% (inactive)	

Structure (SMILES)	growth rescue (activation)	Potency
Cc1ccc(-n2c(SCC(=O)Nc3ncc(Cl)cc3Cl)nc3ccccc32)cc1		15.8 µM (active)
C=CCn1nc(-c2ccccc2)c2c(C)onc2c1=O	1.38% (inactive)	
CC1(C)CC2CC(C)(CN2c2ncnc3ccc(Br)cc23)C1 (stereo not drawn)		15.8 µM (active)
CC(CN1CCOCC1)OC(=O)c1ccc(C(C)(C)C)cc1 (stereo not drawn)	6.51% (inactive)	
Cc1cc(F)ccc1S(=O)(=O)Nc1ncnc2scc(-c3ccc(F)cc3)c12	-7.34% (inactive)	
C[N+](C)(CCCCCC[N+](C)(C)CCCN1C(=O)c2cccc3cccc(c23)C1=O)CCCN1C(=O)c2cccc3cccc(c23)C1=O		inactive and 16.4 µM (active)
CC(=O)NC(c1cccs1)c1cc(Br)c2cccnc2c1O (stereo not drawn)	7.37% (inactive)	
Cc1ccc(C2C=C(c3ccc(Cl)cc3)Nc3nc(NC(=O)CCC(=O)O)nn32)cc1 (stereo not drawn)	-2.35% (inactive)	
CN(C)S(=O)(=O)c1ccc(C(=O)NCC2(N3CCOCC3)CCCCC2)cc1	-7.31% (inactive)	
Cc1cc(C(=O)Nc2nnc(C3CC3)s2)c(C)s1	8.28% (inactive)	
CCCCCc1ccc(-c2ccc(OCC)cc2)nc1	-3.67% (inactive)	
NC1CCN(O)C1=O (stereo not drawn)	-8.2% (inactive)	
Cc1cc(C)c(/C=C2\C(=O)Nc3ccccc32)[nH]1		inactive and 16.4 µM (active)
CCCCNC(=O)C1CCC(CNS(=O)(=O)c2ccc(NC(C)=O)cc2)CC1 (stereo not drawn)	-18.1% (inactive)	
CSCC(NS(=O)(=O)c1ccc(C)cc1)C(=O)O (stereo not drawn)	1.27% (inactive)	
CCC(=O)Nc1ccc(-c2ccc(N3CCCCC3)nn2)cc1		17.8 µM (active)
NS(=O)(=O)c1cccc(NC(=O)CSc2nc3ccccc3n2-c2ccccc2)c1	-0.391% (inactive)	
Cc1c(S(=O)(=O)N2CC(C)CC(C)C2)c(=O)n(C)c(=O)n1C (stereo not drawn)	2.71% (inactive)	
Nc1ncnc2c1c(I)cn2[C@@H]1C[C@H](N)[C@@H](O)[C@H]1O	-0.615% (inactive)	
Cc1ccc(SCCC(=O)OCC(=O)Nc2ncc(Cl)cc2Cl)cc1	-1.73% (inactive)	
CCOc1ccc(/C=N/OCC(=O)NCc2cccs2)cc1	-9.69% (inactive)	
COc1ccc(CNC(=O)CNC(=O)c2sc3ccccc3c2Cl)cc1OC	-3.78% (inactive)	
Cc1ccc(C)c(NS(=O)(=O)c2cc(Br)cnc2N)c1	7.1% (inactive)	
COC(=O)c1c(NC(=O)c2cccs2)sc2c1CCCC2		14.1 µM (active)

Source: PubChem BioAssay AID485298 (National Center for Advancing Translational Sciences (NCATS), 2010)
